# Screening data: PubChem BioAssay, several laboratories
# CF NFkB inh – blocks PAF-induced NF-kB reporter in cystic fibrosis cells; KKLEB NF-kB-GFP reporter, GFP fluorescence overnight; inhibition, % at 5 µM; 0.86% of 360,000 active; AID 588850;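 active = at least 50% inhibition at 5 µM, scaled per plate between neutral and stimulator controls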;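 also: PAF is a Pseudomonas aeruginosa culture filtrate used as stimulus; plate controls were PAF-stimulated DMSO wells for no effect and unstimulated DMSO wells for full effect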
# Shn3 3UTR inh – reduces Shn3 3'UTR luciferase signal in osteoblasts; Clone20 osteoblast Shn3 3'UTR firefly luciferase, 24 h; inhibition, % at 12.5 µM; 0.52% of 360,000 active;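 active = mean inhibition of at least 75% with every replicate also reaching 75%; inconclusive = mean inhibition at least 75% but some replicate below; inactive = mean inhibition below 75%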;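 also: 0% = median of neutral control wells and 100% = pilot-screen positive control compound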
# KKLEB tox – counter-screen for CF NF-kB inhibitors: cytotoxicity; KKLEB CF airway cells viability, ATPlite luminescence, overnight; hits give low values; cells stimulated with P. aeruginosa culture filtrate; activity change (cytotoxicity), % at 5 µM; 0.36% of 360,000 active; AID 602141;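 active = corrected activity change at or below -50% at 5 µM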
# Peg3 prom inh – Peg3 promoter activity inhibition | HeLa PEG-Prom luciferase reporter, luminescence, overnight | inhibition, % at 20 µM | 1.7% of 360,000 active | AID 588405;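 active = inhibition of at least 50% at 20 µM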
# HIF-2a inh – blocks HIF-2a reporter activity; AID 624352; 786-0 RCC cells HIF-2a reporter, luciferase luminescence, overnight; 0.72% of 360,000 active; inhibition, % at 18.8 µM;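 active = inhibition of the luminescence signal of 40% or more relative to plate controls, in a single-dose primary screen at 18.75 µM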
# Mdm2 MdmX conf – confirmation of inhibitors of human Mdm2/MdmX interaction, set 2. 99% of 740 active. inhibition, % at 8 µM. SaOS-2 split-luciferase Mdm2/MdmX complementation, luminescence. shares compounds with HIF-2a inh;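 active = mean inhibition of the luminescence signal across two replicates at or above 26 percent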
# Target sequence (O15151 whole entry, looked up): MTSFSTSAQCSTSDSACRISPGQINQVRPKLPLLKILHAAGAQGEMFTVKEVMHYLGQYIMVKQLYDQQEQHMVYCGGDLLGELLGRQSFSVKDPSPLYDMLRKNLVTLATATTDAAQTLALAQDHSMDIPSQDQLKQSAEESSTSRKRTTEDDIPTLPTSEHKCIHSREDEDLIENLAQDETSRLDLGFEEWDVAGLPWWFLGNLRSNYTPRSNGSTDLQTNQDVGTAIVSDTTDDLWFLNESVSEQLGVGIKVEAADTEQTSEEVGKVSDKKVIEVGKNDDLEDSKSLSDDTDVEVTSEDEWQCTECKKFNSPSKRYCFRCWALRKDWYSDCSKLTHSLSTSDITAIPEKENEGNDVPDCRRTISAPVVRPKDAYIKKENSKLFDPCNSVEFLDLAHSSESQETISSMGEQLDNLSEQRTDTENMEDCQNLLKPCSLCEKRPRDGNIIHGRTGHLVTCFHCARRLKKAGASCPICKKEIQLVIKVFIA
# Target sequence (Q00987 whole entry, looked up): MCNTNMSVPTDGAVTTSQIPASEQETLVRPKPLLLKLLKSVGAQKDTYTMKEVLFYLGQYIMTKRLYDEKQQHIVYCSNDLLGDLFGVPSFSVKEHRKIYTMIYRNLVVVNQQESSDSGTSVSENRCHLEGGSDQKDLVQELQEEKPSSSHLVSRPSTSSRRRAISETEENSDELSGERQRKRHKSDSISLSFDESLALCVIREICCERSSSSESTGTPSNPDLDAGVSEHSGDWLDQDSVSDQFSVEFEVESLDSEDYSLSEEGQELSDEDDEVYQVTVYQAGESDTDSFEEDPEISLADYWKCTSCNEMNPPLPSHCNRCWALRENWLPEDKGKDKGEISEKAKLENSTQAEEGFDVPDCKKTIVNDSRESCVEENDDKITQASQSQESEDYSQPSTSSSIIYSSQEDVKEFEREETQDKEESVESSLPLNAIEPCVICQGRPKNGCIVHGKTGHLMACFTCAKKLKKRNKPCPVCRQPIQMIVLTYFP
# HIF-2a conf – HIF-2a inhibition, single concentration confirmation; shares compounds with HIF-2a inh; 786-0 RCC cells, HIF-2a luciferase reporter luminescence, overnight; inhibition, % at 18.8 µM; 56% of 1,800 active;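 active = mean inhibition across four replicates of at least 40 percent at the single tested concentration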
# HIF-1a counter – HIF-1a inhibition counter-screen for HIF-2a hits; MiaPaCa-2 HIF-1a luciferase reporter, desferoxamine, overnight; 72% of 1,800 active; shares compounds with HIF-2a inh; inhibition, % at 18.8 µM; AID 651589;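 active = mean inhibition of the reporter signal across four replicates at the single tested dose of 50% or more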
# * = called active by the depositor; ? = inconclusive; / = not tested or not shown; ! = not confirmed by another sample. Shown are actives, neighbours in structure and some others; about 2.6% of the full set was active somewhere.
SMILES,CF NFkB inh,Shn3 3UTR inh,KKLEB tox,Peg3 prom inh,HIF-2a inh,HIF-2a conf,HIF-1a counter,others
CCN1CCN(Cc2ccc(NC(=O)c3cc(NC(=O)c4cncc(-c5ccc(C#N)cc5)c4)cc(OC)c3)cc2C(F)(F)F)CC1,56.6*!,97.8*,-73.0*!,106.1*,88.5*!,17.4,97.9*,
O=C(/C=C/c1ccccc1)/C=C/c1ccccc1,-79.8,64.1,-16.9,109.9*,93.9*,3.7,103.0*,
CCOC(=O)C(CCCOc1ccc(C(C)CC)cc1)C(=O)OCC (stereo unspecified),-6.2,30.9,5.6,-1.9,70.5*,73.2*,69.0*,
O=[N+]([O-])c1ccc(NC(=S)NCCc2ccc(Cl)cc2)cc1,29.2,-0.6,-38.0,8.1,-21.0,/,/,Mdm2 MdmX conf=97.0*
C#CCN(C[C@@H]1[C@@H](OC(=O)NCc2ccco2)[C@@H](OC(=O)NCc2ccco2)CN(C(=O)OC(C)C)N1C(=O)OC(C)C)S(=O)(=O)c1ccc(C)cc1,22.2,-9.2,4.9,-8.7,43.7*,37.4,89.1*,
COCCN1C(=O)CCC1(C)c1nnnn1-c1ccc2ccccc2c1 (stereo unspecified),/,/,/,/,1.4,/,/,
CC(=O)Nc1ccc(NS(=O)(=O)c2ccc(-c3cnc(C4CC4)o3)cc2)cc1,-15.7,0.5,-11.3,6.8,1.0,/,/,
COc1ccc(C(=O)/C=C/C(=O)N(CC(=O)NCCC(C)C)Cc2cccs2)c(O)c1,-20.2,97.5*,-2.7,105.2*,95.7*,91.4*,55.9*,
CCn1c(SCC(=O)NC2CCCCC2C)nnc1-c1ccc(OC)cc1 (stereo unspecified),5.4,8.7,1.5,5.4,15.6,/,/,
N#C/C(=C\c1ccccc1)C(=O)N(c1ccccn1)C1CCCCC1,1.0,12.6,-2.6,21.9,45.4*,45.9*,20.2,
Cc1ccc2c(c1)=N/C(=N\c1[nH]c(O)c3ccccc13)N=2,37.0,-19.6,0.2,89.8*,75.7*,-87.7,94.6*,
COc1ccc(NC(=O)c2ccc(NC(=O)CN3CCC(C(N)=O)CC3)cc2)cc1,-2.0,-25.9,-0.7,-55.5,-60.1,/,/,
CCOCCCn1c(C)nc2c[n+](CC(=O)c3ccc4ccccc4c3)cc(Br)c21,-6.8,-5.8,0.4,8.6,11.8,/,/,
CCc1ccc(C(=O)CSc2nc(C)cc(=O)[nH]2)cc1,8.9,-14.2,-0.8,-5.7,-52.7,/,/,
Cc1ccc(N(CC(O)CN2C(=O)NC(C)(C)C2=O)S(=O)(=O)c2ccc([N+](=O)[O-])cc2)cc1 (stereo unspecified),20.6,3.6,-6.4,11.5,2.9,/,/,
CCC(C)c1ccc(OCc2ccc(C(=O)O)o2)cc1 (stereo unspecified),-5.6,-22.1,-1.7,41.1,55.0*,33.3,-65.9,
O=C(NCC1COc2ccccc2O1)c1cccc(S(=O)(=O)NCc2ccccc2)c1 (stereo unspecified),-7.7,10.7,2.1,22.1,11.3,/,/,
Cc1cc(C)n(-c2ncnc3sc4c(c23)CC(C)CC4)n1 (stereo unspecified),-28.4,11.0,13.4,15.7,14.0,/,/,
CSCCC(=O)N1CCN(CC(=O)N2CCCC2)CC1,2.7,-5.3,15.3,-9.6,-3.9,/,/,
O=C(O)c1cc(N/N=C/c2c(O)ccc3ccccc23)ccc1Cl,-4.9,-84.1,-1.8,-282.6,-237.0,/,/,
COc1ccc(C2c3ccc(O)cc3Oc3ncn4nc(-c5cccnc5)nc4c32)cc1OC (stereo unspecified),17.4,30.4,-12.4,49.2,51.8*,37.3,56.6*,
C=CCN1N=C(/C=C/c2ccccc2)CCC1=O,-11.5,8.7,0.3,-47.8,-45.0,/,/,
O=C(NC(NC(=S)Nc1ccccc1Cl)C(Cl)(Cl)Cl)c1cccc(Cl)c1 (stereo unspecified),45.0,73.6,-32.1,45.5,44.3*,19.5,102.0*,
CC(C)(C)OC(=O)NN1CC(=O)N2Cc3ccccc3C[C@@H]2C1=O,-3.2,-17.4,-1.5,8.2,6.6,/,/,
COC(=O)c1ccccc1NC(=O)CSc1nncn1-c1ccccn1,-11.7,-10.5,4.4,14.4,15.0,/,/,
SMILES,CF NFkB inh,Shn3 3UTR inh,KKLEB tox,Peg3 prom inh,HIF-2a inh,HIF-2a conf,HIF-1a counter,others
CCOC(=O)NC(=O)COC(=O)CCCSc1nc2ccccc2s1,-1.1,9.9,7.0,5.3,59.3*,75.7*,43.8,
COC(=O)c1ccc(/C=C(\C#N)C(=O)NC(C)c2ccccc2)cc1 (stereo unspecified),76.6*,37.7,-13.1,104.0*,66.7*,48.3*,105.1*,
COC(=O)c1ccc2c(c1)C(C)(C)C(/C=C/c1ccc(OC)c(OC)c1OC)=[N+]2C,-14.8,88.4*,-8.0,107.5*,94.6*,87.5*,106.9*,Mdm2 MdmX conf=103.5*
O=C(N/N=C/c1ccccc1)c1ccc(OCc2ccccc2)cc1,-0.6,-1.9,9.6,-6.2,-35.7,/,/,
COCCNC(=O)c1c[nH]c2ccc(S(=O)(=O)N3CCc4ccccc43)cc2c1=O,-0.1,46.0,14.7,51.0*,46.8*,17.8,92.6*,
COc1cc(OC)cc(-c2nnc(Nc3nc4c(F)cccc4s3)o2)c1,6.6,17.9,-0.9,-18.3,71.6*,84.5*,-23.1,
Cc1cc(C)c(C(CC(=O)c2cccs2)C(C#N)C#N)c(C)c1 (stereo unspecified),61.3*,-49.5,-53.5*,-12.4,75.5*,-39.1,101.8*,
Cn1nnnc1Sc1ncnc2scc(-c3ccc(F)cc3)c12,60.3*,92.7*,-45.0,96.8*,77.6*,/,/,Mdm2 MdmX conf=103.0*
O=C(C1CCCCC1)N1C[C@@H](O)[C@H](n2cc(-c3ccc(F)cc3)nn2)C[C@@H]1c1ccccc1,13.3,27.1,-10.3,32.8,-13.1,/,/,
O=C(Nc1ccc(N2CCOCC2)c(Cl)c1)c1ccc([N+](=O)[O-])o1,74.4*,81.4,-21.2,105.9*,81.4*,29.3,77.1*,
COc1ccc(NC2=NC(=S)N(c3ccccc3C)C23CCCCC3)cc1,-33.8,-16.0,7.1,-0.3,13.7,/,/,
Cc1ccc(NC(=O)c2ccc(S(=O)(=O)N3CCCC3)cc2)nc1,-4.0,-9.4,-11.4,-38.2,-42.2,/,/,
CC(C)c1ccc(OCC(=O)NC(C)c2ccccc2)cc1 (stereo unspecified),-16.4,14.5,8.5,-5.5,-28.1,/,/,
